TDP1 cell CPT – DT40-hTDP1 cell growth loss with CPT | Potency, µM (doses to about 46.2 µM), inactives show at the highest dose activity change, negative = growth inhibition, hits mostly inhibitors | hit rate 12% among 420,000 | chicken DT40 Tdp1-/-;hTDP1 cells + 20 nM CPT, ATP luminescence, 48 h; further: potency means the concentration at half of the fitted maximal effect; nearly all actives have a fitted effect of over 55% in size
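Chicken DT40 Tdp1-/- cells stably complemented with human TDP1 were seeded at 400 cells/well in medium containing 20 nM camptothecin, exposed to pin-transferred compounds, and grown at 37 °C for at least 48 hr. Viability was read as ATP luminescence.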
HT1080 IDH1KD tx – toxicity to HT-1080 IDH1 knockdown cells (counter line); Potency, µM (doses to about 46.1 µM), inactives show at the top dose activity, negative = toxicity, usual class: cytotoxic; HT-1080 IDH1 knockdown viability, ATP luminescence, 48 h; hit rate 2% among 360,000;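 further: potency means the concentration at half of the fitted maximal effect; 0% = DMSO wells and -100% = cell-free medium wells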
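CellTiter-Glo luminescence after 48 h compound exposure at 37 degrees C of IDH1-knockdown HT-1080 cells in 5% FBS RPMI. %Activity scaled between DMSO wells and cell-free media wells, with curves fitted and assigned curve classes.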
DT40 TDP1 no CPT – qHTS for Inhibitors of human tyrosyl-DNA phosphodiesterase 1 (TDP1): qHTS in cells in absence of CPT; DT40 Tdp1-/- hTDP1 cells, no CPT, ATP luminescence, 48 h; Potency, µM (titrated, usually from 46.2 µM), without a hit: at the highest dose activity change, negative = growth inhibition, hits mostly inhibitors; hit rate 15% among 420,000; AID 686978, 2013; further: potency means the concentration at half of the fitted maximal effect; nearly all actives have a fitted effect of over 55% in size
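No-CPT arm: Tdp1-/-;hTDP1 DT40 cells (400/well) plus compounds, incubated ≥48 hr at 37 °C. Readout CellTiter-Glo luminescence.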
HT1080NT lethal – kills 2HG-producing HT-1080-NT fibrosarcoma cells | HT-1080-NT fibrosarcoma viability, CellTiter-Glo ATP luminescence, 48 h | Potency, µM (doses to about 46.1 µM), for the others: at the top dose activity, negative = less viability, actives largely listed as cytotoxic | hit rate 1.6% among 360,000 | AID 686970;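 further: NT is the 2HG producing partner of a matched IDH1 knockdown line; potency means the concentration at half of the fitted maximal effect; 0% = DMSO-treated cells and -100% = media-only wells without cells; nearly all actives have a fitted effect of over 55% in size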
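Compounds were tested in concentration-response format on HT-1080-NT cells for 48 hours at 37 degrees C. Cell viability came from CellTiter-Glo luminescence; curves were classified by r2, response magnitude and activity.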
IL-1B inflam inh – inhibitors of inflammasome signaling (IL-1 beta secretion). THP-1 LPS/ATP IL-1B secretion, AlphaLISA, 16 h; stronger effect = lower value. activity change, % at 57.5 µM. hit rate 4.7% among 360,000; in the data active means activity change below about -50%; inconclusive means mostly about -30% to -49%
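THP-1 cells pretreated 1 hr with compounds (up to 57.5 uM final), then stimulated with LPS (250 ng/mL final) plus ATP (1.25 mM final); secreted IL-1B measured by AlphaLISA after 16 hr, decreased signal indicating inhibition.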
12-LOX inh – ALOX12 (human) lipoxygenase inhibition | P18054 | purified 12hLO, xylenol orange hydroperoxide absorbance | Potency, µM (titrated, usually from 108 µM), inactives show at the top dose activity change, negative = inhibition, usual class: inhibitors | hit rate 1.1% among 580,000 | AID 1671190; further: potency means the concentration at half of the fitted maximal effect
Target sequence (P18054 whole entry, looked up): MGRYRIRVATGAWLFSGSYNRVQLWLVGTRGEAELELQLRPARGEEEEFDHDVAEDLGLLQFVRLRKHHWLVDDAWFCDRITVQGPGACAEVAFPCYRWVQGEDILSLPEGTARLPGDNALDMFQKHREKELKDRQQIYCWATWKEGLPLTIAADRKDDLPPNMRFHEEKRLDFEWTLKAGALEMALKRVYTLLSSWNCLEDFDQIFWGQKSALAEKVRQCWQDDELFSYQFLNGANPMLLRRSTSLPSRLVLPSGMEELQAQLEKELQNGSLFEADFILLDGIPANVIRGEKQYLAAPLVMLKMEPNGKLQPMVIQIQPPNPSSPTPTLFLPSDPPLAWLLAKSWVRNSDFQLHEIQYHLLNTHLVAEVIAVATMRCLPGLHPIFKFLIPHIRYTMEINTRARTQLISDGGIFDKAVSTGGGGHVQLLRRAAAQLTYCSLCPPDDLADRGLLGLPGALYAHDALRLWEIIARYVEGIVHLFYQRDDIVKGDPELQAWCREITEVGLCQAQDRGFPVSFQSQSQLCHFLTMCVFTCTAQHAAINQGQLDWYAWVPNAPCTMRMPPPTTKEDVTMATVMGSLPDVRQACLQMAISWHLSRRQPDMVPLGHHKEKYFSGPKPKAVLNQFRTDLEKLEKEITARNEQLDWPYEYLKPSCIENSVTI
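Purified human 12hLO (150 nM final) in 25 mM Hepes, 0.01% Triton X-100, pH 7.0 was preincubated 15 min at room temperature with compound. Then 40 uM arachidonic acid was added, 30 min. Hydroperoxide was read by Fe-XO absorbance ratio 573/405 nm.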
Numbers without * were called inactive; ? = inconclusive; nt = not tested or not shown; [ ] = remark or other dose. This is one part of a sample in which hits are shown more often than they occur. Unless noted, the call rests on the fitted dose curve; in most records, active means well fitted curve in the direction sought with a large enough effect; inconclusive means small, poorly fitted or top-dose-only effect, or another doubt; inactive means no such curve, though single readings can be large; an effect the other way counts as inactive or inconclusive. Unless noted, on the % scale 0 is the no-effect control and ±100 the full control effect.

SMILES | TDP1 cell CPT | HT1080 IDH1KD tx | DT40 TDP1 no CPT | HT1080NT lethal | IL-1B inflam inh | 12-LOX inh
Cc1cc2c(nc1C)CCCN2C[C@@H](C)O/N=C1/[C@H]2CCn3c(=O)n(-c4ccccc4)c(=O)n3[C@H]2[C@H](O)[C@@H]2O[C@H]12 | ? | -6% | ? | 0% | -54* | nt
Cc1ccc(CNC(=O)COC(=O)c2ccc(Br)cc2)cc1 | -4% | 8% | -5% | 15% | -14 | -21%
Cc1cc(C(=O)COc2ccc(C#N)cc2)c(C)n1C1CC1 | ? | 4% | 18µM* | -6% | -17 | 5%
C[C@@H]1CC=C[C@H]2[C@H]1C(=O)N(Cc1ccccc1)[C@H]2c1ccc(C(F)(F)F)cc1 | ? | -11% | 21µM* | -20% | 14 | 0%
O=C(N[C@H]1C/C=C\C[C@@H](CC(=O)N(CCO)Cc2ccccc2)C(=O)NC[C@H](c2ccccc2)OC1=O)OCC1c2ccccc2-c2ccccc21 | 3.7µM* | ? | 4.1µM* | 23µM* | 14 | ?
O=C(N[C@@H]1COCC[C@@H]1OCC1CC1)c1ccc2c(c1)CCCO2 | nt | nt | nt | nt | nt | 28%
Cc1ncsc1CN1CCC(C2CCN(S(C)(=O)=O)CC2)C1 (stereo not given) | nt | nt | nt | nt | nt | 41%
CC(CNc1ccccc1O)C(=O)O (stereo not given) | ? | -44% | 26µM* | -1% | -1 | ?
Cc1ccc2c(Cl)cc(Cl)c(OCC(=O)Nc3cccc(S(=O)(=O)N(C)C)c3)c2n1 | ? | 1% | 21µM* | -1% | 24 | -19%
COc1ccc(C(=O)Nc2c3c(nn2-c2ccc(Cl)cc2)CS(=O)(=O)C3)cc1 | -5% | -1% | 18% | 0% | ? | 12%
CC1CCCN(C(=O)CSc2c3c(nc4cc(Cl)ccc24)CCCC3)C1 (stereo not given) | 21µM* | nt | 12µM* | nt | nt | -5%
CCN(CC)c1ncnc2c1ncn2Cc1c(Cl)cccc1Cl | ? | ? | ? | -27% | -8 | ?
CSc1ccc(/C=C/C(=O)c2ccc(O)cc2)cc1 | 18µM* | ? | -84% | ? | -79* | ?
CNc1ccccc1 | 5% | 6% | 10% | 3% | 8 | 12%
CSc1cccc(CN2CCCC(C(=O)Nc3cccc(-n4cccn4)c3)C2)c1 (stereo not given) | ? | -8% | ? | -11% | -66* | ?
Nc1nc2ccccc2n1S(=O)(=O)c1ccc([N+](=O)[O-])cc1 | 29µM* | ? | 21µM* | -28% | 10 | -3%
CCC(=O)Nc1cc(C(=O)OC(C(=O)c2ccc(C)c(C)c2)c2ccccc2)ccc1C (stereo not given) | 18µM* | -15% | ? | -18% | -59* | -1%
NC(COCc1ccccc1)c1csc(NC(=O)Nc2cccc(C(F)(F)F)c2)n1 (stereo not given) | 21µM* | ? | ? | ? | -55* | ?
C=C(C)COc1ccc2c(C)c(CCC(=O)NC3CC3)c(=O)oc2c1 | 18µM* | -5% | ? | 1% | -11 | -1%
CCOc1ccc(-c2nnn(CC(=O)c3ccc4c(c3)OCCO4)n2)cc1 | ? | -11% | 16µM* | 1% | 4 | 3%[57.4 µM]
O=[N+]([O-])c1ncccc1OCc1ccc(-c2ccccc2)cc1 | ? | -11% | 16µM* | -21% | -56* | -29%
CCOP(=O)(OCC)c1nc(/C=C/c2ccccc2)oc1NCc1ccccc1 | ? | -20% | ? | -22% | -75* | -46%
CCOc1ccccc1NC(=O)N1CCc2nc(OCCOC)ccc2C1 | nt | nt | nt | nt | nt | 18%
CC(=O)c1cn(CCOc2ccccc2C)c2ccccc12 | 8.2µM* | -20% | 5.8µM* | ? | -16 | -11%
CNC(=S)N1N=C(c2ccc(OC)cc2)CC1c1ccc(Cl)cc1Cl (stereo not given) | -27% | 8% | -26% | 3% | -24 | -3%
SMILES | TDP1 cell CPT | HT1080 IDH1KD tx | DT40 TDP1 no CPT | HT1080NT lethal | IL-1B inflam inh | 12-LOX inh
CCOc1ccccc1NC(=O)CN(c1ccc(C)cc1)S(=O)(=O)c1c(C)n[nH]c1C | ? | ? | ? | ? | -95* | -4%
CCOC(=O)c1ccc(N2C(=O)c3n[nH]c(-c4ccco4)c3C2c2ccc([N+](=O)[O-])cc2)cc1 (stereo not given) | 23µM* | ? | 12µM* | -28% | ? | -29%
COc1nc2ccccc2nc1C(C#N)C(=O)NC1CCCCC1 (stereo not given) | nt | nt | nt | nt | nt | 4%
COc1ccc(C(=O)N(CCc2ccccc2)Cc2ccccc2)c(OC)n1 | ? | -4% | ? | -20% | -64* | -2%
Cc1csc(Nc2ccc3c(n2)CN(C)C(=O)CO3)n1 | nt | nt | nt | nt | nt | 58%[176 µM]
COCCNC(=O)CCc1cc2cc(OC)ccc2[nH]c1=O | nt | nt | nt | nt | nt | 36%
COc1ccccc1NC(=O)C1=C(C)Nc2nc3ccccc3n2C1c1cccc(OC)c1OC (stereo not given) | 16µM* | nt | ? | nt | nt | -3%
Cc1ccc(NS(=O)(=O)c2cc(C(=O)NCCSc3ccc(C)cc3)ccc2C)cc1 | ? | ? | ? | ? | -53* | -20%
CN1CCN(CC(=O)Nc2nc(-c3ccccc3)cs2)CC1 | -7% | -2% | 0% | 3% | 16 | -14%
COc1ccccc1/C=C/C(=O)NC(=S)Nc1ccc(S(=O)(=O)N(C)c2ccccc2)cc1 | ? | 17% | 23µM* | 14% | -3 | 44%
Clc1ccc2oc(C3CCN(Cc4nc(C5CC5)no4)CC3)nc2c1 | nt | nt | nt | nt | nt | -11%
O=C1NC(=S)N/C1=C/c1cccc([N+](=O)[O-])c1 | 21% | -3% | -7% | -27% | -9 | -3%
Cc1ccc(SCC(=O)OCC(=O)N(C)C2CCS(=O)(=O)C2)cc1C (stereo not given) | 4% | 0% | ? | 9% | 0 | -19%
NC(=O)[C@H]1C[C@@H](O)[C@H](O)[C@H]2[C@@H]1SC(=Nc1ccccc1)N2Cc1ccccc1 | nt | nt | nt | nt | nt | 1%[176 µM]
COc1cc(OC)cc(C(=O)NC2CCSc3ccccc32)c1 (stereo not given) | ? | -8% | 23µM* | -1% | -5 | 79%
Cc1cccc(N2CCN(C(=O)c3ccccc3NC(=O)C3CC=CCC3C(=O)O)CC2)c1 (stereo not given) | ? | 6%[9.24 µM] | 5.8µM* | 13% | 28 | 0%
COC(=O)CCCNC(=O)CN(C)Cc1ccsc1 | nt | nt | nt | nt | nt | -42%
Cc1ccccc1CS(=O)Cc1ccc(Cl)cc1Cl (stereo not given) | nt | nt | nt | nt | nt | -2%
CN(C)C(CNC(=O)c1ccc(-c2ccccc2)cc1)c1ccccc1 (stereo not given) | ? | 16µM* | 18µM* | 16µM* | -54* | ?
CN1CCCN(C(=O)NCCc2ccccc2)c2ccccc21 | nt | nt | nt | nt | nt | 54%
